Source: PubChem (several laboratories)
E coli Lon inh – E. coli protease La inhibition. 360,000 compounds, 0.42% hits. P0A9M0. inhibition, % at 7.94 µM. purified E. coli Lon protease, fluorescence polarization. AID 602123; in the data active means inhibition above about 13%, passing the limit was not always enough;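 further: 0% = enzyme with probe and DMSO and 100% = no enzyme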
MCL1-BIM inh – MCL1-BIM-BH3 interaction inhibition (human); Q07820; GST-MCL1 / FITC-Bim-BH3 fluorescence polarization; inhibition, % at 10.9 µM; 320,000 compounds, 0.68% hits; AID 2057;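 active means inhibition above the mean inhibition of all tested compounds plus 3 SD, set per campaign, cut at about 40% in these data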;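 further: 0% = DMSO wells and 100% = unlabeled Bim-BH3 peptide control; higher means more loss of mP so more displacement of Bim peptide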
EBV gp42 block – blocks Epstein-Barr virus glycoprotein 42 binding. Fluorescence polarization binding assay, mP read-out. inhibition, % (tested at 21.74 µM). 220,000 compounds, 0.42% hits. AID 1085; in the data active means inhibition above about 50%
Target sequence (Q1HVG2 whole entry, looked up): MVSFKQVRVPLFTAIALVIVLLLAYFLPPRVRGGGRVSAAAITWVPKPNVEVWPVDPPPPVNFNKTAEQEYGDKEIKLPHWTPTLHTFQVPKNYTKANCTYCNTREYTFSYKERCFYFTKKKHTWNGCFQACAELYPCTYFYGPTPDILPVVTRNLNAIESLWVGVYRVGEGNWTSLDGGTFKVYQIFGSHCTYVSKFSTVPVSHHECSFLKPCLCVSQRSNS
BCLXL inh – blocks human Bcl-xL binding to Bim BH3 peptide; Q07817; GST-Bcl-xL / FITC-Bim BH3 peptide fluorescence polarization; inhibition, % at 10.9 µM; 320,000 compounds, 0.7% hits;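 active means inhibition above the mean of all tested compounds plus 3 SD, cutoff set per campaign, cut at about 30% in these data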;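 further: 0% = DMSO wells and 100% = unlabeled Bim-BH3 peptide competitor; inhibitors lower millipolarization by displacing the labeled peptide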
GLD-1 TGE inh – GLD-1-TGE RNA interaction inhibition (C. elegans); purified GLD-1 + fluorescein TGE RNA, fluorescence polarization; inhibition, % at 5.96 µM; 320,000 compounds, 0.44% hits;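 active means percent inhibition above a per-plate cutoff, the plate mean of test compounds plus 3 SD, cut at about 30% in these data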;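 further: 0% = DMSO wells with GLD-1 and probe and 100% = wells lacking GLD-1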
MEX-5 binding – C. elegans MEX-5 TCR-2 RNA binding activity; Q9XUB2; MEX-5/FITC-TCR2 RNA binding, fluorescence polarization; hits give low values; activity score (negative = inhibition of binding), % at 10 µM; 300,000 compounds, 0.38% hits;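 active means inhibition past about -25% in most replicates, and total fluorescence under double the plate's negative control median, limit read from the data; inconclusive means replicates evenly split on the limit, or fluorescence at least double controls; inactive means too little inhibition in most replicates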;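 further: 0% = DMSO and -100% = 5 µM competing unlabeled TCR2 RNA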
Target sequence (Q9XUB2 whole entry, looked up): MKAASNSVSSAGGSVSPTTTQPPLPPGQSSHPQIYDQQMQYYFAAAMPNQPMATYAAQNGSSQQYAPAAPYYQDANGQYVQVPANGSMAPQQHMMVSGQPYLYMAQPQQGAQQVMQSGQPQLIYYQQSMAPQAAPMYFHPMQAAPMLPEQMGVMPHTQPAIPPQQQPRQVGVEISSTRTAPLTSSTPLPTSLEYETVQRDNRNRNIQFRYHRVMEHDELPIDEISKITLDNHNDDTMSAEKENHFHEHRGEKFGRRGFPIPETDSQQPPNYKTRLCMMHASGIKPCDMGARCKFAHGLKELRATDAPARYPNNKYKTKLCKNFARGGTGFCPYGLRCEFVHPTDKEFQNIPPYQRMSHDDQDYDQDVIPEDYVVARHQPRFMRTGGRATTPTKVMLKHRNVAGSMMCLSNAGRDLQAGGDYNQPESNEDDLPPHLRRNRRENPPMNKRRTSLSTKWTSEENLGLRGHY
GLD1 RNA confirm – GLD-1 TGE RNA interaction inhibition, confirmation | shares compounds with GLD-1 TGE inh | GLD-1/FL-TGE RNA fluorescence polarization, biochemical | inhibition, % at 5.96 µM | 550 compounds, 10% hits;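 active means average inhibition across triplicates above the hit cutoff set in the primary screen, cut at about 32% in these data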;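 further: 0% = GLD-1 with RNA probe and DMSO and 100% = wells lacking GLD-1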
The depositor's hits bear a star. An excerpt weighted towards active compounds, which were near 1.5% of everything screened.

CCN1C=C(Cc2ccc(F)cc2)C2=C(C1)C(c1ccc(F)cc1)C(C#N)=C(N)O2 (stereo not given) was read as E coli Lon inh -13.2, MCL1-BIM inh 8.0, EBV gp42 block -14.3, BCLXL inh 9.5, GLD-1 TGE inh 41.1*, MEX-5 binding -0.7 and GLD1 RNA confirm 4.8.
O=C(CCS(=O)(=O)c1ccc(Br)s1)NC1CCCC1 was read as E coli Lon inh -0.9, MCL1-BIM inh 3.0, EBV gp42 block -6.8, BCLXL inh 1.6, GLD-1 TGE inh -3.0 and MEX-5 binding -0.6.
CN(C)C=Nc1nonc1-c1ccccc1 was read as E coli Lon inh -6.4, MCL1-BIM inh -5.3, EBV gp42 block -3.6, BCLXL inh 4.7, GLD-1 TGE inh -0.2 and MEX-5 binding 1.1.
For CC(=O)c1c(C)[nH]c(C(=O)OCC(=O)Nc2cc(Cl)ccc2[N+](=O)[O-])c1C the results were E coli Lon inh 7.5, MCL1-BIM inh 7.6, EBV gp42 block -17.3, BCLXL inh 1.6, GLD-1 TGE inh 34.2*, MEX-5 binding 2.1 and GLD1 RNA confirm 6.8.
For Cc1c(C(=O)N2CCC3(CC2)CC(=O)c2ccccc2O3)cccc1[N+](=O)[O-] the results were E coli Lon inh -10.1, MCL1-BIM inh -0.1, BCLXL inh -1.2, GLD-1 TGE inh 43.8*, MEX-5 binding 0.2 and GLD1 RNA confirm -3.7.
For CN(CCc1ccccc1)C1CCCN(S(=O)(=O)N(C)C)C1 (stereo not given) the results were E coli Lon inh 0.2, MCL1-BIM inh 9.3, BCLXL inh -2.1, GLD-1 TGE inh 65.1*, MEX-5 binding -0.3 and GLD1 RNA confirm -0.4.
`CCN(CC)CCNc1cc(C)c(C#N)c2nc3ccccc3n12` gave E coli Lon inh -25.7, MCL1-BIM inh 35.3, BCLXL inh 33.5*, GLD-1 TGE inh 31.8*, MEX-5 binding -6.9 and GLD1 RNA confirm 4.9.
For CN1CC2(Cc3c1ccc1ccccc31)C(=O)OC(C)(C)OC2=O the results were E coli Lon inh 1.5, MCL1-BIM inh 16.6, EBV gp42 block 17.3, BCLXL inh 25.2 and GLD-1 TGE inh 7.1.
O=C(NC1CCCC1)C(c1ccncc1)N(C(=O)c1csnn1)c1ccccc1F (stereo not given) was read as E coli Lon inh -4.5, MCL1-BIM inh 4.0, BCLXL inh 5.2, GLD-1 TGE inh 5.8 and MEX-5 binding 1.0.
`Nc1c(Cl)ncnc1N/N=C/c1ccc2ccccc2n1` gave E coli Lon inh 14.2, MCL1-BIM inh 15.0, EBV gp42 block 4.0, BCLXL inh 17.1, GLD-1 TGE inh 32.4* and GLD1 RNA confirm -5.8.
O=c1[nH]c(N/N=C/c2cc3c(cc2[N+](=O)[O-])OCO3)nc2ccccc12 was read as E coli Lon inh 4.5, MCL1-BIM inh -12.5, EBV gp42 block -37.1, BCLXL inh -13.1, GLD-1 TGE inh 3.1 and MEX-5 binding 1.9.
Cc1c(O)ccc(-c2n[nH]c(C(=O)O)c2-c2nc3ccccc3s2)c1O was read as E coli Lon inh 0.7, MCL1-BIM inh 14.4, EBV gp42 block -16.3, BCLXL inh 10.6, GLD-1 TGE inh 44.5*, MEX-5 binding -58.1* and GLD1 RNA confirm 50.7*.
`CCOC(=O)C1CCN(C(=O)c2ccc3c(c2)NC(=O)/C(=C\c2ccc(C)cc2)S3)CC1` gave E coli Lon inh -5.5, MCL1-BIM inh 42.4*, BCLXL inh 36.8*, GLD-1 TGE inh 35.2*, MEX-5 binding inconclusive and GLD1 RNA confirm 18.7.
`CCOC(=O)[C@H]1[C@H]2COc3cc(OC)ccc3[C@@H]2N2C(=O)CN(Cc3ccccc3)C(=O)[C@@]12C` gave E coli Lon inh -1.8, MCL1-BIM inh 3.0, BCLXL inh -0.3 and GLD-1 TGE inh 2.9.
NNC(=O)c1cc(C23CC4CC(CC(C4)C2)C3)nc2ccccc12 was read as E coli Lon inh -1.3, MCL1-BIM inh 0.6, BCLXL inh 1.1, GLD-1 TGE inh 59.5*, MEX-5 binding -1.4 and GLD1 RNA confirm -7.6.
For CC1(C)Cc2c(C#N)c(N)sc(=S)c2CO1 the results were E coli Lon inh 2.4, MCL1-BIM inh 42.8*, EBV gp42 block -2.3, BCLXL inh 39.8*, GLD-1 TGE inh 30.8*, MEX-5 binding 0.9 and GLD1 RNA confirm 11.7.
For CC(=O)c1c(N2CCOCC2)nc2ccc(Br)cc2c1-c1ccccc1 the results were E coli Lon inh 8.5, MCL1-BIM inh 2.0, EBV gp42 block 8.1, BCLXL inh 4.6, GLD-1 TGE inh -0.6 and MEX-5 binding -1.2.
Screening CC(C)CCN(C(=O)CCCSc1nc2ccccc2[nH]1)c1c(N)n(Cc2ccccc2)c(=O)[nH]c1=O returned E coli Lon inh 19.6, MCL1-BIM inh 27.4, BCLXL inh 26.4, GLD-1 TGE inh 47.2*, MEX-5 binding -13.8 and GLD1 RNA confirm 65.0*.
For CC(=O)NN1C(=O)/C(=C\c2ccc(C)cc2)SC1=S the results were E coli Lon inh 4.0, MCL1-BIM inh 4.5, EBV gp42 block -22.9, BCLXL inh 0.3, GLD-1 TGE inh 0.8 and MEX-5 binding -1.8.
Screening O=C(NCc1nc2ccccc2[nH]1)C1=C[C@@H](C2CCCCC2)C[C@@H](OCCCCO)O1 returned E coli Lon inh -1.2, MCL1-BIM inh 0.1, EBV gp42 block -22.1, BCLXL inh 1.5, GLD-1 TGE inh 85.4*, MEX-5 binding 2.7 and GLD1 RNA confirm -0.6.
`O=C(CNC(=O)C1COc2ccccc2O1)Nc1cc(Cl)ccc1Cl` (stereo not given) gave E coli Lon inh -1.7.
`CCN(CC)Cc1c(O)ccc2c1O/C(=C\C=C\c1ccccc1)C2=O` gave E coli Lon inh -77.1, MCL1-BIM inh 19.3, EBV gp42 block -12.1, BCLXL inh 27.3, GLD-1 TGE inh 12.0 and MEX-5 binding -7.2.
`Cn1c(=O)c(=O)n(C)c2cc(S(=O)(=O)CCC(=O)NCc3ccccc3)ccc21` gave E coli Lon inh 2.8, MCL1-BIM inh 1.9, BCLXL inh 1.1, GLD-1 TGE inh 0.9 and MEX-5 binding 2.3.
For O=C(c1cc(-c2ccc(Cl)c(Cl)c2)on1)N1CCCCCC1 the results were E coli Lon inh -4.3, MCL1-BIM inh -1.8, BCLXL inh 2.8, GLD-1 TGE inh 1.8 and MEX-5 binding -1.5.
Screening COc1ccc(C)cc1C1=CC(=O)C[C@H](c2ccc(F)cc2)C1 returned E coli Lon inh -9.4, MCL1-BIM inh 4.0, BCLXL inh 2.7, GLD-1 TGE inh 34.2* and GLD1 RNA confirm -5.2.
